# Reference: the supplement of paper PMC4466140
# Biological target: CaNbp2
# Assay: SPOT peptide array binding signal intensity (averaged, normalized) (arbitrary units (background-subtracted, floor 0; scale differs between SH3 domains)); higher = stronger binding of the SH3 domain to the peptide
# Outline: (§1)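 Peptides were synthetic 15-mers on cellulose membranes, with every cysteine replaced by serine. They were incubated overnight at 4°C with GST-SH3 domains from four yeast species at 10 μg/ml in TBS-based blocking buffer. Binding signal, the replicate-averaged normalized and background-subtracted spot intensity, is in arbitrary units that differ between domains.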
row,Binder,SPOT peptide array binding signal intensity
1,HGKRRAPLLLAKLDV,1060

# Biological target: CaRvs167
# Assay: as above
# Outline: as §1
row,Binder,SPOT peptide array binding signal intensity
1,HGKRRAPLLLAKLDV,7.67

# Biological target: CaRvs167-3
# Assay: as above
# Outline: as §1
row,Binder,SPOT peptide array binding signal intensity
1,HGKRRAPLLLAKLDV,17.5

# Biological target: CaSho1
# Assay: as above
# Outline: as §1
row,Binder,SPOT peptide array binding signal intensity
1,HGKRRAPLLLAKLDV,95

# Biological target: CaSla1-D1-D2
# Assay: as above
# Outline: as §1
row,Binder,SPOT peptide array binding signal intensity
1,HGKRRAPLLLAKLDV,122

# Biological target: CaSla1-D3
# Assay: as above
# Outline: as §1
row,Binder,SPOT peptide array binding signal intensity
1,HGKRRAPLLLAKLDV,8.75

# Biological target: ScAbp1
# Assay: as above
# Outline: as §1
row,Binder,SPOT peptide array binding signal intensity
1,HGKRRAPLLLAKLDV,50

# Biological target: ScBbc1
# Assay: as above
# Outline: as §1
row,Binder,SPOT peptide array binding signal intensity
1,HGKRRAPLLLAKLDV,12.2

# Biological target: ScBem1-D1
# Assay: as above
# Outline: as §1
row,Binder,SPOT peptide array binding signal intensity
1,HGKRRAPLLLAKLDV,30

# Biological target: ScBzz1-D1
# Assay: as above
# Outline: as §1
row,Binder,SPOT peptide array binding signal intensity
1,HGKRRAPLLLAKLDV,21.5

# Biological target: ScBzz1-D2
# Assay: as above
# Outline: as §1
row,Binder,SPOT peptide array binding signal intensity
1,HGKRRAPLLLAKLDV,27

# Biological target: ScCyk3
# Assay: as above
# Outline: as §1
row,Binder,SPOT peptide array binding signal intensity
1,HGKRRAPLLLAKLDV,102

# Biological target: ScFus1
# Assay: as above
# Outline: as §1
row,Binder,SPOT peptide array binding signal intensity
1,HGKRRAPLLLAKLDV,136

# Biological target: ScHof1
# Assay: as above
# Outline: as §1
row,Binder,SPOT peptide array binding signal intensity
1,HGKRRAPLLLAKLDV,0.5

# Biological target: ScHse1
# Assay: as above
# Outline: as §1
row,Binder,SPOT peptide array binding signal intensity
1,HGKRRAPLLLAKLDV,732

# Biological target: ScLsb1
# Assay: as above
# Outline: as §1
row,Binder,SPOT peptide array binding signal intensity
1,HGKRRAPLLLAKLDV,≤ 0

# Biological target: ScLsb2
# Assay: as above
# Outline: as §1
row,Binder,SPOT peptide array binding signal intensity
1,HGKRRAPLLLAKLDV,≤ 0

# Biological target: ScLsb3
# Assay: as above
# Outline: as §1
row,Binder,SPOT peptide array binding signal intensity
1,HGKRRAPLLLAKLDV,16.5

# Biological target: ScLsb4
# Assay: as above
# Outline: as §1
row,Binder,SPOT peptide array binding signal intensity
1,HGKRRAPLLLAKLDV,≤ 0

# Biological target: ScMyo3
# Assay: as above
# Outline: as §1
row,Binder,SPOT peptide array binding signal intensity
1,HGKRRAPLLLAKLDV,1

# Biological target: ScMyo5
# Assay: as above
# Outline: as §1
row,Binder,SPOT peptide array binding signal intensity
1,HGKRRAPLLLAKLDV,5.5

# Biological target: ScNbp2
# Assay: as above
# Outline: as §1
row,Binder,SPOT peptide array binding signal intensity
1,HGKRRAPLLLAKLDV,210

# Biological target: ScPex13
# Assay: as above
# Outline: as §1
row,Binder,SPOT peptide array binding signal intensity
1,HGKRRAPLLLAKLDV,≤ 0

# Biological target: ScRvs167
# Assay: as above
# Outline: as §1
row,Binder,SPOT peptide array binding signal intensity
1,HGKRRAPLLLAKLDV,11.3

# Biological target: ScSho1
# Assay: as above
# Outline: as §1
row,Binder,SPOT peptide array binding signal intensity
1,HGKRRAPLLLAKLDV,186

# Biological target: ScSla1-D1-D2
# Assay: as above
# Outline: as §1
row,Binder,SPOT peptide array binding signal intensity
1,HGKRRAPLLLAKLDV,126

# Biological target: ScSla1-D3
# Assay: as above
# Outline: as §1
row,Binder,SPOT peptide array binding signal intensity
1,HGKRRAPLLLAKLDV,20.5

# Biological target: SpAbp1-D1
# Assay: as above
# Outline: as §1
row,Binder,SPOT peptide array binding signal intensity
1,HGKRRAPLLLAKLDV,55

# Biological target: SpBbc1
# Assay: as above
# Outline: as §1
row,Binder,SPOT peptide array binding signal intensity
1,HGKRRAPLLLAKLDV,0.5

# Biological target: SpBzz1-D1
# Assay: as above
# Outline: as §1
row,Binder,SPOT peptide array binding signal intensity
1,HGKRRAPLLLAKLDV,204

# Biological target: SpBzz1-D2
# Assay: as above
# Outline: as §1
row,Binder,SPOT peptide array binding signal intensity
1,HGKRRAPLLLAKLDV,≤ 0

# Biological target: SpCyk3
# Assay: as above
# Outline: as §1
row,Binder,SPOT peptide array binding signal intensity
1,HGKRRAPLLLAKLDV,18

# Biological target: SpHof1
# Assay: as above
# Outline: as §1
row,Binder,SPOT peptide array binding signal intensity
1,HGKRRAPLLLAKLDV,31.2

# Biological target: SpHof1-2
# Assay: as above
# Outline: as §1
row,Binder,SPOT peptide array binding signal intensity
1,HGKRRAPLLLAKLDV,4.25

# Biological target: SpHof1-3
# Assay: as above
# Outline: as §1
row,Binder,SPOT peptide array binding signal intensity
1,HGKRRAPLLLAKLDV,242

# Biological target: SpHse1
# Assay: as above
# Outline: as §1
row,Binder,SPOT peptide array binding signal intensity
1,HGKRRAPLLLAKLDV,235

# Biological target: SpLsb1
# Assay: as above
# Outline: as §1
row,Binder,SPOT peptide array binding signal intensity
1,HGKRRAPLLLAKLDV,≤ 0

# Biological target: SpLsb4
# Assay: as above
# Outline: as §1
row,Binder,SPOT peptide array binding signal intensity
1,HGKRRAPLLLAKLDV,21.5

# Biological target: SpMyo1
# Assay: as above
# Outline: as §1
row,Binder,SPOT peptide array binding signal intensity
1,HGKRRAPLLLAKLDV,2

# Biological target: SpNbp2
# Assay: as above
# Outline: as §1
row,Binder,SPOT peptide array binding signal intensity
1,HGKRRAPLLLAKLDV,63.5

# Biological target: SpPex13
# Assay: as above
# Outline: as §1
row,Binder,SPOT peptide array binding signal intensity
1,HGKRRAPLLLAKLDV,10

# Biological target: SpRvs167
# Assay: as above
# Outline: as §1
row,Binder,SPOT peptide array binding signal intensity
1,HGKRRAPLLLAKLDV,≤ 0

# Biological target: SpSla1-D1-D2
# Assay: as above
# Outline: as §1
row,Binder,SPOT peptide array binding signal intensity
1,HGKRRAPLLLAKLDV,≤ 0

# Biological target: SpSla1-D3
# Assay: as above
# Outline: as §1
row,Binder,SPOT peptide array binding signal intensity
1,HGKRRAPLLLAKLDV,2
